Out of some 69,000 compounds screened, about 8,600 (12%) showed an effect of 50% or more. This is one part of a sample in which strong results are shown more often than they occur.

The test deals with Plasmodium berghei. The test is described as follows: Screen against P. berghei liver stage (PbLuc), transformed with Luciferase, at 10uM. The note with it: tested at 10 uM. Type of test: functional, HepG2.
`NC(=O)c1cc(CC2CCCN(c3cnccn3)C2)ncn1` (stereo unspecified): the INHIBITION turned out to be -32.7%. Under `Cc1ccc(CN(Cc2ccccn2)C2CC(C)(C)NC(C)(C)C2)s1` stands 37%; under `CCc1ccccc1OCCN1CCC(NS(C)(=O)=O)CC1`, 43.1%. Take `Cc1cc(CN(CCO)c2ccccc2)on1`: the INHIBITION came out at 45.5%.

As to `Cc1ccc2[nH]c(CN3CC[C@@H](N4CCN(C)CC4)[C@H](O)C3)c(C)c2c1`, the INHIBITION is reported as 34%. As to `Cc1cnn(CCNCC(=O)NCC2(c3ccccc3)CC2)c1`, the INHIBITION is 17.5%.

Turning to `CNS(=O)(=O)CC(=O)NCc1cc2c(s1)CCCCC2`, the INHIBITION is given as 28.9%. For `O=C1COC2(CCN(Cc3cccnc3)CC2)CN1c1ccccc1`, the INHIBITION turned out to be 48.4%. For the compound `CCOc1ncccc1NC(=O)NC1CCCN(c2ncccn2)C1` (stereo unspecified), the INHIBITION came out at 30.8%. Regarding `CC(C)c1ncc(CNC2(c3ccc(Cl)cc3)CC2)cn1`, the INHIBITION is given as -33.4%. As for `CCc1nc(C2CCCN2Cc2nc3ccccc3o2)no1` (stereo unspecified), the INHIBITION came to 20.2%.

As for `CCN(CC)C(=O)[C@@H]1C[C@@H](N)CN1c1nc(N(C)C)nc(C)c1C`, the INHIBITION is on record as 62.6%.

Consider `NC(=O)NC(=O)CCN1CCN(CC2CC2)c2ccccc21`, for which the INHIBITION was 62.4%. `Cc1csc2c(N3CCNC(C(=O)Nc4ccc(F)cc4)C3)ncnc12` (stereo unspecified): the INHIBITION came out at 62.8%. Consider `CCCn1ncc(C(=O)N2CCN(C3Cc4ccccc4C3)CC2)c1C`, for which the INHIBITION was found to be -20.8%. As to `CC(NCc1cnn(C)c1)c1ccc(OCc2nccn2C)cc1` (stereo unspecified), the INHIBITION is 49.5%. Take `Cc1cc(C)n(-c2ccc(N3CCC4(CC3)OCCO4)nc2)n1`: the INHIBITION is listed as -125%. Turning to `CN1CCCC(c2cncc(-c3cccc(C(F)(F)F)c3)n2)C1` (stereo unspecified), the INHIBITION is given as 66.6%. `COc1ccc(C2c3c(N)nc(SC)nc3N=C3CCCC(=O)C32)cc1` (stereo unspecified): the INHIBITION amounted to 21.7%.

Consider `NC(=O)CCC1CCCN(Cc2cnc(N3CCCCC3)nc2)C1` (stereo unspecified), for which the INHIBITION was found to be 67.8%.

For `Cc1cc(CN2CCN(C(=O)NCc3ccoc3)CC2)no1`, the INHIBITION stood at -7.35%. With `O=C([C@H]1CC[C@@H]2[C@@H](CCN2Cc2ccc(F)cc2)O1)N1CCCO1`, the INHIBITION is on record as -11.6%.

For the compound `Cc1ccc(-n2nnc(C(=O)O)c2C)c(C)c1`, the INHIBITION came out at 14.2%. `Cc1nn(C)c(C)c1C1COCCN1C(=O)c1cc(F)ccc1F` (stereo unspecified): the INHIBITION is recorded as -2.19%. `COCCO[C@H]1CCN(C(=O)C2CCOCC2)[C@H]1Cc1ccncc1`: the INHIBITION is given as 26.7%.

With `Cc1cc(=O)n(CC(=O)NCC2CCCO2)c(-c2cccc(Cl)c2)n1` (stereo unspecified), the INHIBITION came out at 33.5%. `CC(C)c1cc(C(=O)N2CCCC2c2nc(-c3ccccc3)no2)[nH]n1` (stereo unspecified): the INHIBITION turned out to be 55.5%.

Regarding `Cc1ccc(NC2CCN(C(=O)COc3cccnc3)CC2)nn1`, the INHIBITION amounted to 44.6%. In the case of `CCC(=O)N1CCC2(CC1)CN(C(C)=O)c1ccc(C)cc12`, the INHIBITION came to -47.5%. Consider `CN(C)C[C@H]1OC[C@@H]2CCN(S(=O)(=O)c3ccc(F)cc3)C[C@@H]21`, for which the INHIBITION amounted to 42.7%. Under `Cc1cnn(CC2CCCN2C(=O)c2c(C)noc2C)c1` (stereo unspecified) stands 12.7%.

Source of the values: ChEMBL document CHEMBL4513216, “Probing the Open Global Health Chemical Diversity Library for Multistage-Active Starting Points for Next-Generation Antimalarials” (ACS Infect Dis, 2020).
